Laboratory results taken from PubChem BioAssay AID371 (SRMLSC, 2006).
In all, about 3,300 compounds went through this assay and about 280 (8.5%) were called active.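 How the source made its calls: active means mean growth inhibition over the two runs of 50% or more; inactive means mean growth inhibition under 50%.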 Only a selection was taken, and actives are over-represented in it overall.

experiment: A549 NSCLC cell proliferation inhibitors – ATP luminescence, human non-small cell lung line, primary screen (AID 371); settings: at 10 µM, stronger effect = higher value;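 further: compound exposure lasted 72 h before the ATP read; 0% = untreated cell signal and 100% = no luminescence left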

Growth inhibition, inactive:
CN(C)c1nc(OCCOC(=O)Nc2ccc(Cl)cc2Cl)nc(N(C)C)n1 25.3%
COc1ccc2c(C)nc(Nc3nc(C)cc(C)n3)nc2c1 2.87%
COCCOC(=O)c1c(C)nc(SCC(=O)Nc2ccc(OC)cc2)c(C#N)c1-c1ccco1 5.46%
COc1ccc(C2=CC(c3ccc(C)cc3)n3nnnc3N2)cc1 (stereo unspecified) 27.9%
CCN1CCc2c(C#N)c(N3CCCCC3)nc(N3CCOCC3)c2C1 4.36%
COc1cccc(Cn2c(NCC(C)C)nc3c2c(=O)n(C)c(=O)n3C)c1 2.01%
Cc1cc(C)n(C(=O)CSc2nc3ccccc3o2)n1 -7.75%
CCOC(=O)Cc1nnc(Nc2cccc(O)c2)c2ccccc12 -1.35%
COC(=O)c1cc(S(=O)(=O)N2CCOCC2)c(N2CCOCC2)cc1N1CCOCC1 8.19%
COCCNc1ncnc2c1cnn2-c1ccc(Cl)cc1 26.1%
COc1ccc(CCCNC(=O)CC#N)cc1OC 0.39%
CC(C)Cc1nc(N2CCOCC2)c(C#N)c2c1CCC2 4.59%
COc1ccc(CCn2c(=N)c(C#N)cc3c(=O)n4ccccc4nc32)cc1 11.5%
Cc1ccc(S(=O)(=O)c2cc3c(=O)n4cccc(C)c4nc3n(CC3CCCO3)c2=N)cc1 (stereo unspecified) 7.96%
COCCCn1c2nc3ccccc3nc2c2c(=O)n(CC3CCCO3)cnc21 (stereo unspecified) 3.37%
CCCCn1c(O)c(C=NCCCN(C)C)c(=O)[nH]c1=O -0.32%
CCOC(=O)C1=C(C)OC(N)=C(C#N)C1c1cc2ccccc2nc1N1CCCCC1 (stereo unspecified) 22.5%
CC12CCC(=O)N1c1c(sc3nc(N4CCOCC4)c4c(c13)CCCC4)C(=O)N2 (stereo unspecified) 4.33%
C=CCOC(=O)C(C#N)c1nc2ccccc2nc1N1CCC(C(=O)OCC)CC1 (stereo unspecified) 45.6%
Cc1ccc2[nH]c3c(NCCN4CCOCC4)ncnc3c2c1 18%
COc1ccccc1C1C(C#N)=C(N)Oc2cc(C)n(Cc3ccccn3)c(=O)c21 (stereo unspecified) -10.3%
CCC(C)Nc1nc(OC)nc(N(C)C#N)n1 (stereo unspecified) -4.98%
CSC(=Nc1ccccc1)C1=C(O)COC1=O 3.6%
Cc1ccc(OCC(=O)N2CCC(N3CCCCCC3)CC2)cc1 0.02%
CCOC(=O)c1[nH]c2ccc(OC)cc2c1C 12.4%
c1coc(CNc2ncnc3ccccc23)c1 23.6%
COc1ccc(Cn2c(=O)c3c(nc(NCCO)n3C)n(C)c2=O)cc1 3.12%
CCOC(=O)CSc1nc(N2CCOCC2)c2c(c1C#N)CC(C)(C)N(C)C2 13.9%
CC(C)(C)OC(=O)N1CC=C2C(C#N)=C(N)C(C#N)(C#N)[C@H](c3cccnc3)[C@H]2C1 9.35%
N#C/C(C(=O)N1CCOCC1)=C1/SC(Cc2ccccc2)C(=O)N1c1ccccc1 (stereo unspecified) 0%
CC(=O)NC(=O)Nc1sc(=S)n(C)c1C -19.1%
N/C(CCCN1CCCCC1)=N/O -8.24%
CC(=O)N1CCN(c2nc(CC(C)C)c3c(c2C#N)CCC3)CC1 22.1%
CCOC(=O)C1/C(=N\O)CC(C)(O)C(C(=O)OCC)C1c1ccc(N(C)C)cc1 (stereo unspecified) 7.47%
Cc1cccc(NC(=O)c2c(C)cc(=O)oc2C)n1 -3.57%
Nc1ncnc2c1ncn2[C@@H]1O[C@H](CO)[C@@H](O)[C@H]1O 1.29%
Cc1nnc(SCC(=O)N2CCC(C(N)=O)CC2)s1 -21.6%
COc1ccccc1-c1nnc2sc(COc3ccccc3)nn12 22%
CCN(CC)CCCN1C(=O)C(=O)/C(=C(/O)c2ccc3c(c2)CC(C)O3)C1c1cccnc1 (stereo unspecified) 1.89%
CN(CCNC(=O)c1ccc(/C=N/O)nc1)Cc1ccccc1 -0.01%
COCc1[nH]nc2c1C(c1cccc(OC)c1)C(C#N)=C(N)O2 (stereo unspecified) 8.14%
CCC(=O)Nc1ccc(-c2nnc(-c3ccccc3)o2)cc1 33.7%
Cc1ccc(/C(O)=C2/C(=O)C(=O)N(Cc3ccco3)C2c2cccs2)cc1 (stereo unspecified) -0.53%
O=C(O)CCN(CCC(=O)O)c1nnc(SCc2ccccc2)s1 -4.61%
CSc1nc(N)nc(SCC(=O)OC(C)C)c1C#N 17%
CCOC(=O)c1c(C)n(C)c2ccc(OC)c(NC(=O)CN3CCCCC3)c12 6.99%
CN(C)c1cccc2c(S(=O)(=O)N3CCOCC3)cccc12 15.9%
CC(C(=O)N(C)C)N(C#N)c1nc(N(C)C)nc(N(C)C)n1 (stereo unspecified) 3.51%
COc1ccccc1C1CC(c2ccc(Cl)cc2)Nc2nc(N)nn21 (stereo unspecified) 8.72%
COC(=O)C1=C(C)NC(C)=C(C(=O)OC)C1c1ccccc1[N+](=O)[O-] 47.5%
COc1cccc(C2C(C#N)=C(N)Oc3cc(C)[nH]c(=O)c32)c1OC (stereo unspecified) 2.31%
N#CC(C#N)C(c1ccsc1)c1c(-c2ccccc2)[nH][nH]c1=O (stereo unspecified) 7.27%
c1ccc2c(c1)[nH]c1c(N3CCC4(CC3)OCCO4)ncnc12 34%
O=C1C2ON(c3ccccc3)C(c3cccnc3)C2C(=O)N1c1ccc(Cl)c(Cl)c1 (stereo unspecified) 3.11%
CCOC(=O)CSC1=C(C#N)C(c2ccc(OC)cc2)C2=C(CC(C)(C)CC2=O)N1 (stereo unspecified) 9.46%
COC(=O)COc1ccc(Oc2nc(SC)nc(N(C)C)n2)nn1 -1.19%
CCCOc1cc(CN2CCCCC2)cc(C(C)=O)c1 5.4%
CC(C)(C)NCC(=O)c1c[nH]c2ccccc12 -2.93%
Cn1c(Cn2cnc(Cl)c2Cl)nc2ccccc21 -4.26%
COCCCn1cnc2c(c1=O)c1nc3ccccc3nc1n2CCc1ccccc1 26.2%
CNC(=O)c1cc2c(ccc3ccccc32)oc1=N 9.88%
CCOC(=O)CC(C#N)c1cn(C)c2ccccc12 (stereo unspecified) 3.83%
COC(=O)C1=C(N)Oc2cc(C)oc(=O)c2C1c1ccncc1 (stereo unspecified) -1.55%
O=C(O)CCCCCCC1C(=O)NC(=O)N1CCC(O)C1CCCCC1 (stereo unspecified) -11.2%
Cn1ccnc1SCCC#N -0.21%
COC(=O)c1cccc(Nc2cc(C)nc(-c3ccccc3O)n2)c1 17.6%
C=CCOn1c(=O)c(-c2ccc(OC)cc2)[n+]([O-])c2ccccc21 0.35%
COc1ccc2c(c1)C1(C)CC(C)(C)N2C(=O)N1c1ccccc1 (stereo unspecified) 38.5%
Oc1c(C=NCc2ccncc2)sc2ccccc12 3.71%
Cc1nnc(N2CCOCC2)c2ccccc12 -0.2%
Cc1cc(OCC(=O)Nn2cnnc2)ccc1Br 4.24%
Cc1cc(-c2cc(-c3ccc(Cl)cc3)nc(N)c2C#N)co1 30.1%
CCOC(=O)C1=C(C)NC(=O)NC1c1ccc2c(c1)OCO2 (stereo unspecified) 5.16%
COC(=O)c1ccc(Cn2nnc3c(sc4nc(N5CCOCC5)c5c(c43)CCCC5)c2=O)o1 3.34%
CN1CCN(c2ncnc3c2[nH]c2ccc(F)cc23)CC1 18.6%
Cc1ccc(-c2nnc(-c3ccccc3)o2)cc1Br 10.3%
CCCCSc1nc(N)c(C#N)c(-c2cccs2)c1C#N 40.8%
CCN(CC)c1nc(-c2cccc(OC)c2O)nc2ccccc12 13.8%
C=CCOc1nc2c(c(=O)n(Cc3ccc(Cl)c(Cl)c3)c(=O)n2C)n1C 35.1%
COc1ccc(C2=Nn3c(nnc3-c3cccnc3)SC2)cc1OC 25%
COc1ccc([C@@H]2Sc3ccccc3N(CCN(C)C)C(=O)[C@@H]2OC(C)=O)cc1 15.1%
CCCC(C)n1[nH]c(=O)cc1N (stereo unspecified) -3.66%
Nc1nc(NC(=O)Cc2ccccc2)nn1-c1ccccc1 6.96%
Cc1cc(=O)n2[nH]c(N3C(=O)CCC3=O)nc2n1 1.01%

Growth inhibition, active:
COc1ccc2[nH]c3c(N4CCN(Cc5ccc6c(c5)OCO6)CC4)ncnc3c2c1 76.3%
CCOC(=O)c1c(CN2CCN(C)CC2)n(C)c2cc(Br)c(OC)cc12 89.8%
CNCCCC12CCC(c3ccccc31)c1ccccc12 52.9%
CC[C@]1(O)C[C@@H]2CN(CCc3c([nH]c4ccccc34)[C@@](C(=O)OC)(c3cc4c(cc3OC)N(C)[C@H]3[C@@](O)(C(=O)OC)[C@H](OC(C)=O)[C@]5(CC)C=CCN6CC[C@]43[C@@H]65)C2)C1 71.8%
CC1(C)Cc2c(C#N)c(N3CCN(C(=O)c4ccco4)CC3)nc(-c3ccco3)c2CS1 50.1%
CC1CCc2cc(F)cc3c(O)c(C(=O)NCC4CCCO4)c(=O)n1c23 (stereo unspecified) 61.9%
Cc1nc2sccn2c(=O)c1CCN1CCC(=C(c2ccccc2)c2ccc(F)cc2)CC1 88.3%
Cc1ccc2nc(NCc3ccccc3)[nH]c2c1 66.2%
CN(C)CCCN1c2ccccc2CCc2ccc(Cl)cc21 85.6%
Cn1c(N2CCN(c3ccccn3)CC2)nc2c1c(=O)n(Cc1ccc(Cl)cc1)c(=O)n2C 50.6%
COCc1cc(=O)[nH]c(Nc2nc3ccc(C)cc3o2)n1 70.6%
COc1ccccc1-c1nnc2n1N=C(c1ccc(O)c(O)c1)CS2 74.4%
Cc1cccc(C)c1NC(=O)CSCC(=O)c1ccc(O)c(O)c1 76.2%
CCN1CCc2c(C#N)c(NCc3ccccc3)nc(N(CC)CC)c2C1 67.3%
CCOC(=O)N1CCC(=C2c3ccc(Cl)cc3CCc3cccnc32)CC1 65.8%
CCCc1cc(C(=O)Cc2ccc(F)cc2)c(O)cc1O 89.5%
CCCc1cc(-c2nc(N)ncc2-c2ccc3c(c2)OCCCO3)c(O)cc1OC 78.2%
Nc1nc(N)c2nc(-c3ccccc3)c(N)nc2n1 82.4%
CCOc1cc2nc(-c3ccc(OC)c(OC)c3)nc(N3CCOCC3)c2cc1OC 66.5%
N#CC1=C(SCC(=O)c2ccccc2)NC2=C(C(=O)CCC2)C1c1ccco1 (stereo unspecified) 69%
N/C(=N\c1nc2ccccc2o1)NC(=O)c1ccccc1NC(=O)c1ccccc1 69.5%
CCOc1ccc(S(=O)(=O)NC(C)(C)C)cc1-c1nc2c(C(C)(C)C)nn(C)c2c(=O)[nH]1 62.9%
